In PubChem BioAssay (NCI):
The panel holds about 83,000 compounds, 20% with a hit somewhere; the sample as a whole holds those more often.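 A percent growth of 40 corresponds to 60% growth inhibition; 0 means no net growth; -100 means all cells died. Active threshold: below 10.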 Calls of active or inactive are those of the source.

tested on: HOP-62 NSCLC; test: NCI-60 one-dose screen, 48 h (100 = growth as untreated, 0 = no growth, -100 = all killed); details: 10 µM unless noted

SMILES	growth
Brc1ccc2[nH]cc(-c3nc(-c4c[nH]c5ncccc45)cs3)c2c1	56.6% (inactive)
Cc1ccc(-c2ccc(Nc3ccccc3)nn2)cc1S(N)(=O)=O	107% (inactive)
Cn1c2c(Cl)c(Cl)ccc2c2c(C#N)c[nH]c(=O)c21	94.1% (inactive)
C/C(=N/NC(N)=S)C(=O)O	107% (inactive)
CCCCC[C@H]1C/C=C2/C(=O)C=C[C@@H]2C/C=C\CCCC(=O)O[C@@H](CCCCC)C/C=C2/C(=O)C=C[C@@H]2C/C=C\CCCC(=O)O1	-74.4% (active)
C#CCn1c(C)cc(C)c(C#N)c1=O	109% (inactive)
N#CC1C(=N)Cc2ccccc2-c2ccccc21 (stereo not drawn)	57.6% (inactive)
Cc1cc(N2CCCCC2)nc(N(CCNc2ccnc3cc(Cl)ccc23)Cc2ccco2)n1	24.3% (inactive)
C[C@@H](C(=O)O)c1ccc2c3cc(Cl)ccc3n(Cc3cc(=O)oc4ccc(Cl)cc34)c2c1	103% (inactive)
C=C1C(=O)O[C@H]2[C@H]1CC/C(COC(=O)NCc1cc3ccccc3[nH]1)=C\CC[C@@]1(C)O[C@@H]21	58.3% (inactive)
CCOC(=O)N1CCN(CCCCOc2ccc(C(C)(C)CC)cc2)CC1	100% (inactive)
OCC(CO)(CCl)CCl	99% (inactive)
COc1ccc(-c2cc(/C=C/C(=O)c3ccc(N)cc3)[nH]n2)cc1	15.4% (inactive)
CC(C)(C)c1nc(-c2ccc(O)c(O)c2)cs1	66.7% (inactive)
Brc1ccc(Cn2nnnc2-c2ccn(-c3ccccc3)n2)cc1	74.3% (inactive)
COC(=O)C(Cc1ccccc1)n1cc(COc2nc(Cl)nc(Nc3ccc(Cl)cc3)n2)nn1 (stereo not drawn)	95% (inactive)
COc1cccc(-c2nn(-c3ccccc3)cc2-c2ccnc(NCCNS(=O)(=O)c3ccccc3)c2)c1	58.6% (inactive)
Nc1c(C(=O)Nc2cccc3ccccc23)sc2nc3c(cc12)CCCC3	29.9% (inactive)
Cn1cc(-c2csc(-c3cn(CCN)c4ccc(F)cc34)n2)c2cccnc21	64.7% (inactive)
COc1ccc(NC(=S)N/N=C/c2ccccc2SSCCC(=O)OC[C@H]2O[C@H](O)[C@H](O)[C@@H](O)[C@@H]2O)cc1	45.8% (inactive)
c1ccc(-c2nc(Nc3ccc(-c4nc5ccccc5[nH]4)cc3)nc(N3CCOCC3)n2)cc1	-64.5% (active)
COc1cnc2c(c1)C(=O)c1c-2n(CCCNC2=NCCS2)c(=O)c2cc([N+](=O)[O-])ccc12	-59.6% (active)
OCCNc1nc(Nc2ccc(Cl)c(Cl)c2)nc2ccccc12	49.1% (inactive)
Oc1ccc(CCC2CCCC(CCc3ccc(OCCF)cc3)N2)cc1 (stereo not drawn)	95.6% (inactive)
Cc1ccsc1-c1ccc2c(c1)COC2(CCCN(C)C)c1ccc(F)cc1 (stereo not drawn)	69.4% (inactive)
COc1ccc(NC(=O)c2ccoc2COc2ccccc2)cc1	100% (inactive)

tested on: NCI-H460 lung; test: as above; details: 10 µM unless noted

SMILES	growth
Nc1c(C(=O)Nc2c(Cl)cccc2Cl)sc2nc3c(cc12)CCCC3	66.4% (inactive)
COc1cc2ncnc(Nc3ccc(OCc4cccc(F)c4)c(Cl)c3)c2cc1NC(=O)C1CCCC1	88.7% (inactive)
O=S(=O)(NCCNc1cc(-c2cn(-c3ccccc3)nc2-c2cccc(O)c2)ccn1)c1ccc(Br)cc1	26% (inactive)
Brc1ccc2[nH]cc(-c3nc(-c4c[nH]c5ncccc45)cs3)c2c1	15.7% (inactive)
Cc1ccc(-c2ccc(Nc3ccccc3)nn2)cc1S(N)(=O)=O	82.9% (inactive)
Cn1c2c(Cl)c(Cl)ccc2c2c(C#N)c[nH]c(=O)c21	96.2% (inactive)
C/C(=N/NC(N)=S)C(=O)O	99.3% (inactive)
N#CC1C(=N)Cc2ccccc2-c2ccccc21 (stereo not drawn)	27% (inactive)
COc1ccc(-c2cc(/C=C/C(=O)c3ccc(N)cc3)[nH]n2)cc1	-50% (active)
CC(C)(C)c1nc(-c2ccc(O)c(O)c2)cs1	33.1% (inactive)
Brc1ccc(Cn2nnnc2-c2ccn(-c3ccccc3)n2)cc1	73.8% (inactive)
Nc1c(C(=O)Nc2cccc3ccccc23)sc2nc3c(cc12)CCCC3	16.4% (inactive)
OCCNc1nc(Nc2ccc(Cl)c(Cl)c2)nc2ccccc12	33.3% (inactive)
Oc1ccc(CCC2CCCC(CCc3ccc(OCCF)cc3)N2)cc1 (stereo not drawn)	102% (inactive)

tested on: HOP-92 NSCLC; test: as above; details: 10 µM unless noted

SMILES	growth
Nc1c(C(=O)Nc2c(Cl)cccc2Cl)sc2nc3c(cc12)CCCC3	89.2% (inactive)
COc1cc2ncnc(Nc3ccc(OCc4cccc(F)c4)c(Cl)c3)c2cc1NC(=O)C1CCCC1	76.4% (inactive)
O=C(N/N=C/c1ccccc1SSc1ccccc1/C=N/NC(=O)c1ccccc1)c1ccccc1	59.6% (inactive)
C[C@@H]1CCCCCCCCC[C@H](O)C(=O)C[C@@H](SC[C@@H](O)C(=O)O)C(=O)O1	90.8% (inactive)
C=C(C)[C@@H]1CC[C@]2(C)[C@H](CC=C3[C@@H]4CC(C)(C)CC[C@]4(C(=O)OC)CC[C@]32C)[C@@]1(C)CC/C(N)=N/O	45.9% (inactive)
C=C(C)[C@@H]1CC[C@]2(C)[C@H](CC=C3[C@@H]4CC(C)(C)CC[C@]4(C=O)CC[C@]32C)[C@@]1(C)CCCN	62% (inactive)
Cc1ccc(/C=C(\C#N)c2cc3ccccc3n2C)cc1	90.5% (inactive)
N=C(N)c1ccc(S(N)(=O)=O)cc1	93.6% (inactive)
COc1ccc(-c2cc(=O)oc3ccc(Cl)cc23)cc1F	33.6% (inactive)
CCSc1sc(-c2ccc(C)cc2)nc1[P+](c1ccccc1)(c1ccccc1)c1ccccc1	-38.3% (active)
COC(=O)[C@]12CC[C@@H](C)[C@H](C)[C@@H]1C1=CC(=O)[C@@H]3[C@@]4(C)C[C@@H](O)[C@H](O)[C@@]5(C)COC(=C45)C[C@@]3(C)[C@]1(C)CC2	45.6% (inactive)
O=S(=O)(NCCNc1cc(-c2cn(-c3ccccc3)nc2-c2cccc(O)c2)ccn1)c1ccc(Br)cc1	33.3% (inactive)
Brc1ccc2[nH]cc(-c3nc(-c4c[nH]c5ncccc45)cs3)c2c1	47.9% (inactive)
Cc1ccc(-c2ccc(Nc3ccccc3)nn2)cc1S(N)(=O)=O	98.9% (inactive)
Cn1c2c(Cl)c(Cl)ccc2c2c(C#N)c[nH]c(=O)c21	78.6% (inactive)
C/C(=N/NC(N)=S)C(=O)O	107% (inactive)
CCCCC[C@H]1C/C=C2/C(=O)C=C[C@@H]2C/C=C\CCCC(=O)O[C@@H](CCCCC)C/C=C2/C(=O)C=C[C@@H]2C/C=C\CCCC(=O)O1	-68.8% (active)
C#CCn1c(C)cc(C)c(C#N)c1=O	98.3% (inactive)
N#CC1C(=N)Cc2ccccc2-c2ccccc21 (stereo not drawn)	49.6% (inactive)

SMILES	growth
Cc1cc(N2CCCCC2)nc(N(CCNc2ccnc3cc(Cl)ccc23)Cc2ccco2)n1	52% (inactive)
C[C@@H](C(=O)O)c1ccc2c3cc(Cl)ccc3n(Cc3cc(=O)oc4ccc(Cl)cc34)c2c1	108% (inactive)
C=C1C(=O)O[C@H]2[C@H]1CC/C(COC(=O)NCc1cc3ccccc3[nH]1)=C\CC[C@@]1(C)O[C@@H]21	-14.3% (active)
CCOC(=O)N1CCN(CCCCOc2ccc(C(C)(C)CC)cc2)CC1	86.3% (inactive)
OCC(CO)(CCl)CCl	86.4% (inactive)
COc1ccc(-c2cc(/C=C/C(=O)c3ccc(N)cc3)[nH]n2)cc1	73.6% (inactive)
CC(C)(C)c1nc(-c2ccc(O)c(O)c2)cs1	61.3% (inactive)
Brc1ccc(Cn2nnnc2-c2ccn(-c3ccccc3)n2)cc1	63.8% (inactive)
COC(=O)C(Cc1ccccc1)n1cc(COc2nc(Cl)nc(Nc3ccc(Cl)cc3)n2)nn1 (stereo not drawn)	105% (inactive)
COc1cccc(-c2nn(-c3ccccc3)cc2-c2ccnc(NCCNS(=O)(=O)c3ccccc3)c2)c1	19.4% (inactive)
Nc1c(C(=O)Nc2cccc3ccccc23)sc2nc3c(cc12)CCCC3	44% (inactive)
Cn1cc(-c2csc(-c3cn(CCN)c4ccc(F)cc34)n2)c2cccnc21	48.5% (inactive)
COc1ccc(NC(=S)N/N=C/c2ccccc2SSCCC(=O)OC[C@H]2O[C@H](O)[C@H](O)[C@@H](O)[C@@H]2O)cc1	104% (inactive)
c1ccc(-c2nc(Nc3ccc(-c4nc5ccccc5[nH]4)cc3)nc(N3CCOCC3)n2)cc1	-66.3% (active)
COc1cnc2c(c1)C(=O)c1c-2n(CCCNC2=NCCS2)c(=O)c2cc([N+](=O)[O-])ccc12	24.9% (inactive)
OCCNc1nc(Nc2ccc(Cl)c(Cl)c2)nc2ccccc12	27.4% (inactive)
Oc1ccc(CCC2CCCC(CCc3ccc(OCCF)cc3)N2)cc1 (stereo not drawn)	75.3% (inactive)
Cc1ccsc1-c1ccc2c(c1)COC2(CCCN(C)C)c1ccc(F)cc1 (stereo not drawn)	41.6% (inactive)
COc1ccc(NC(=O)c2ccoc2COc2ccccc2)cc1	88.8% (inactive)
